The text below walks through data of PubChem BioAssay AID504832 (National Center for Advancing Translational Sciences (NCATS), 2011).

Structures are written as SMILES. Out of some 310,000 compounds screened, about 18,000 (5.8%) were called active. Inconclusive results (about 22%) are left out. Calls follow the shape of the dose curve; as a rule, active = well fitted inhibition curve with a large enough effect; inconclusive = small, poorly fitted or top-dose-only effect, or another doubt; inactive = no such curve, though single readings can be large or run the other way. The list comes from a sample in which actives are over-represented; it also holds similar structures and randomly drawn compounds. A call without a number means that no potency is given here.
Potency is read from the fitted curve at half-maximal effect.

This assay is described as follows: Primary qHTS for delayed death inhibitors of the malarial parasite plastid, 48 hour incubation. As to conditions: P. falciparum luciferase growth in erythrocytes; series mostly up to 28.7 µM. A digest of the protocol: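 Compounds are pin-transferred into medium, infected erythrocytes (2% hematocrit, 0.1% parasitemia final) are added, and plates sit one parasite generation at 37 C in 5% CO2. Detection reagent is then added and luminescence measured.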
With `CCN(CC(=O)Nc1ccc(NC(C)=O)cc1)C(=O)CSC(=S)N1CCCC1`, the Potency entry is “inactive”.
With `OCC1(CCOc2ccccc2)CCN(Cc2cn[nH]c2-c2ccccc2)CC1`, the Potency entry was “inactive”.
To `Nc1nc(SCC(=O)Nc2ccc(Cl)c([N+](=O)[O-])c2)n[nH]1` belongs “inactive”.
On to `C=CCNC(=O)c1ccccc1SCc1c(C)noc1C`, for which the Potency result was “inactive”.
Next, `COCCNC(=O)C(c1ccc(C)cc1)N(C(=O)CCC(=O)Nc1ccccn1)c1cccc(C)c1` (centres undefined): “inactive”.
Turning to `COc1ccc(CSc2nc(N3CCOCC3)c3c(c2C#N)CC(C)(C)OC3)cc1`, the Potency is 11.7 µM (active).
To `CC(C)c1ccc(OCC(O)CN2CCN(c3ccccn3)CC2)cc1` (centres undefined) belongs “inactive”.
Turning to `Cc1ccc2c(c1)C1CN(C)CCC1N2C(=S)Nc1ccc(Cl)cc1Cl` (centres undefined), the Potency entry is “inactive”.
To `COc1ccc(C2=NO[C@@H]3C(=O)N(Cc4ccccc4)C(=O)[C@H]23)cc1OC` belongs “inactive”; to `CC1=C(C/C=C(\C)CCCC(C)CCCC(C)CCCC(C)C)C(=O)c2ccccc2C1=O` (centres undefined), 10.7 µM (active); to `Cc1ccc(S(=O)(=O)N2CCN(C)CC2)cc1C(=O)NC1CCCCC1`, “inactive”.
Next, `Cc1cc(-c2ccc(C)c(S(=O)(=O)Nc3ccc(S(N)(=O)=O)cc3)c2)on1`: “inactive”; `CCCCn1c(N)c(N(CCC(C)C)C(=O)c2ccc([N+](=O)[O-])o2)c(=O)[nH]c1=O`: “inactive”; `COc1ccc(CNC(=O)[C@H](Cc2c[nH]c3ccccc23)NC(C)=O)cc1OC`: “inactive”.
To `COc1ccc(C(CC(=O)N2CCN(c3ccccc3)CC2)c2c(O)cc(OC)cc2OC)cc1` (centres undefined) belongs 10.4 µM (active); to `COc1ccc(CN2CCC(n3nccc3NC(=O)CCCc3ccccc3)CC2)cc1C`, “inactive”.
On to `COc1ccc(CCc2nc(-c3cccs3)no2)cc1`, for which the Potency result is “inactive”.
`COc1ccccc1N(C)S(=O)(=O)c1ccc(C(=O)NC2CCCCCC2)cc1`: the Potency result is “inactive”.
Next, `Cc1nn(C)cc1S(=O)(=O)N1CCN(c2ccc(F)cc2)CC1`: “inactive”; `CCC(C)Sc1nc2c(cnn2-c2ccc(F)cc2)c(=O)[nH]1` (centres undefined): “inactive”.
To `Cc1cccc(OCC(=O)NC(=S)Nc2ccccc2N2CCOCC2)c1` belongs “inactive”; to `Fc1ccc2[nH]c3c(N4CCSCC4)ncnc3c2c1`, 4.65 µM (active).
Next, `Cc1cc(S(=O)(=O)NCc2ccccn2)c(Cl)cc1Cl`: “inactive”; `Cn1cccc1/C=N/NC(=O)CNc1cccc2ccccc12`: “inactive”.
Take `CN(c1ccccc1)S(=O)(=O)c1cccc(NC(=O)Cc2ccc(Cl)cc2)c1`: the Potency is 11.7 µM (active).
For the compound `CCN(Cc1ccccc1)C(=O)Cc1ccc(OC)c(S(=O)(=O)N2CCOCC2)c1`, the Potency result was “inactive”.
Regarding `O=C(CN1CCCCCC1)Nc1ccc(S(=O)(=O)N2CCCCC2)cc1`, the Potency entry is “inactive”.
In the case of `COc1ccccc1CN1CC(C(=O)NCCc2cn[nH]c2)CCC1=O` (centres undefined), the Potency entry is “inactive”.
`CC(C)(C)c1ccccc1NC(=O)CN1C(=O)NC2(CCCC2)C1=O`: the Potency result is “inactive”.
